Compounds with a hit are over-represented: about 4.1% of the library has one in this group of screens.
TRPM1 prom inh = inhibitors of MITF-dependent TRPM1 promoter reporter, primary screen, cell-based, SK-MEL-5, single point, luciferase; SK-MEL-5 TRPM1 promoter luciferase, 24 h; inhibition, % at 12.5 µM; 0.83% of 330,000 active;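 active = mean inhibition across replicates of 60% or more, whatever share of single replicates reaches that level; inconclusive = some that reach 60%, reason not given; inactive = mean inhibition across replicates below 60%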
TWEAK Fn14 block = inhibitors of TWEAK-Fn14 signaling, primary screen, luciferase reporter cells, uHTS; TWEAK-stimulated Fn14 reporter cells, luciferase luminescence, 8 h; inhibition, % at 10 µM; 2% of 360,000 active; in the data active = inhibition above about 50%
TROY signal inh = inhibitors of TROY-driven NF-kB signaling, primary screen, Q293 LMP1-TROYcd cells, NF-kB luciferase, uHTS; Q293 LMP1-TROYcd NF-kB luciferase reporter, 4 h; inhibition, % at 10 µM; 0.98% of 360,000 active;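 active = compounds whose plate-normalised and pattern-corrected inhibition of the luciferase reporter signal at the single screening dose is 50% or more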
LMP1 NFkB inh = EBV LMP1-driven NF-kappaB luciferase reporter inhibitors, primary screen, cell-based, luminescence, single point; LMP1-induced NF-kappaB luciferase reporter cells; inhibition, % at 12.5 µM; 0.69% of 350,000 active; in the data active = inhibition above about 41%; inconclusive = no clear call, values can overlap the other calls;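 also: 0% = neutral control wells and 100% = reference inhibitor control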
Peg3 prom inh-1 = Peg3 promoter-driven luciferase inhibitors, primary screen, cell-based, HeLa, luciferase luminescence. HeLa PEG-Prom luciferase reporter, overnight. inhibition, % at 20 µM. 1.7% of 360,000 active. AID 588405, 2011;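 active = inhibition of at least 50% at 20 µM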
Shn3 inh set2 = reduction of Shn3 3'UTR firefly luciferase signal, primary screen, Schnurri-3 inhibitor project, cell-based, Clone20 osteoblasts, set 2. Clone20 osteoblast Shn3 3'UTR firefly luciferase, 24 h. inhibition, % at 12.5 µM. 0.52% of 360,000 active;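 active = mean inhibition of at least 75% with every replicate also reaching 75%; inconclusive = mean inhibition at least 75% but some replicate below; inactive = mean inhibition below 75%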;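 also: 0% = median of neutral control wells and 100% = pilot-screen positive control compound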
Peg3 prom inh-2 = Peg3 promoter reporter inhibitors, retest, confirmation, cell-based, HeLa, luciferase reporter, single concentration. 84% of 1,300 active. inhibition, % at 20 µM. HeLa PEG-Prom luciferase reporter, luminescence, overnight. shares compounds with Peg3 prom inh-1;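 active = at 20 µM dose, 40% or more inhibition averaged across four replicates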
Numbers without * were called inactive; ? = inconclusive; . = not tested or not shown; ! = not confirmed by another sample.

SMILES | TRPM1 prom inh | TWEAK Fn14 block | TROY signal inh | LMP1 NFkB inh | Peg3 prom inh-1 | Shn3 inh set2 | Peg3 prom inh-2
CC1(Cc2ccc(Cl)c(Cl)c2)C(=O)Nc2ccc(S(=O)(=O)NC3CCCCC3)cc21 (configuration not stated) | . | 47 | 31 | . | 69* | 24 | 68*
N#C/C(=C\c1ccc(OCc2ccc(C(=O)O)cc2)cc1)C(=O)N1CCOCC1 | 85* | -6 | -63 | 84* | 71* | 54 | 76*
COC(=O)c1cn(NC(=O)C2CCC(C(C)(C)C)CC2)c(=O)c2ccccc12 (configuration not stated) | 2 | -19 | -9 | -6 | -1 | 3 | .
CC1CCCCN1CCNC(=O)c1ccc2c(=O)n(Cc3ccc(Cl)cc3)c(=S)[nH]c2c1 (configuration not stated) | 11 | -41 | -45 | -8 | 102* | -3 | 98*
O=C(COc1ccccc1)N(Cc1ccccc1)c1nc(-c2ccccc2)cs1 | -3 | 2 | 0 | -5 | 17 | 16 | .
O=C(NCCC1=CCCCC1)c1ccc2c(c1)N(Cc1ccccc1)C(=O)CS2 | 18 | -2 | 13 | -22 | 8 | 6 | .
Cc1ccccc1OCC(=O)NNC(=O)c1ccoc1C | -6 | 3 | 0 | -4 | -6 | -2 | .
Cc1cc(NC(c2cccnc2)c2ccc3cccnc3c2O)no1 (configuration not stated) | 57 | 5 | . | 24 | 73* | 80 | 69*
COc1ccc(Nc2ncc(C(=O)N3CCC(C(N)=O)CC3)c3ccccc23)cc1 | -10 | 9 | 1 | -2 | -1 | 1 | .
COc1ccc(C(CNC(=O)c2ccc(S(=O)(=O)N3CCCC3)cc2)N(C)C)cc1OC (configuration not stated) | 9 | -6 | -37 | 6 | 8 | -11 | .
O=c1[nH]c(=O)n(C2OC(CO)C(O)C2O)cc1F (configuration not stated) | -13 | -49 | -12 | -14 | 75* | 71 | 75*
CC(=O)NC(c1ccco1)c1cc(Cl)c2cccnc2c1O (configuration not stated) | . | 24 | -3 | . | 49 | 51 | .
CCn1c(=O)c2sccc2n2c(CCCC(=O)NCCc3ccc(S(N)(=O)=O)cc3)nnc12 | 4 | 5 | 10 | 1 | 3 | -16 | .
COc1ccc(CNn2c(-c3cccc(C)c3)nc3ccccc3c2=O)cc1OC | 6 | -5 | 3 | 5 | 57* | 14 | 38
Cc1[nH]n2c(=O)cc(C(C)(C)C)nc2c1-c1ccccc1 | 17 | -65 | 11 | 27 | 54* | 30 | 50*
CNC(=O)c1c(NC(=O)CCS(=O)(=O)c2ccc(C)cc2)sc2c1CCN(C(=O)OC)C2 | 0 | 0 | 1 | -11 | -14 | -11 | .
COc1ccc(NC(=O)c2cc3c(Cl)nc4ccccc4c3s2)c(OC)c1 | 11 | -43 | 7 | 5 | 52* | 0 | 15
CN(C)CCNC(=O)/C(=C/c1ccc(-c2cccc(Cl)c2)o1)NC(=O)c1ccccc1 | 10 | -1 | 2 | 6 | 4 | -3 | .
CN=c1sc2c(n1C)C(=O)c1ccccc1C2=O | 93* | 89* | 48 | 4 | 88* | 3 | 91*
Cc1ccc(C(C(=O)NCc2ccco2)N(C(=O)CNC(=O)c2cccs2)c2c(C)cccc2C)cc1 (configuration not stated) | 13 | -12 | 15 | -4 | 66* | 31 | 23
CN1CCN(CCNC(=O)c2ccc3nc(-c4ccc(F)cc4)c(-c4ccc(F)cc4)nc3c2)CC1 | 89* | -30 | 10 | -5 | 74* | -3 | 90*
N#Cc1ccc(Cl)cc1NC(=O)CNCc1cccs1 | -9 | 10 | 9 | 11 | 11 | 8 | .
CC(C)c1ccc(/C=N/NC(=O)c2nnn(-c3nonc3N)c2CN(C)C2CCCCC2)cc1 | 4 | -50 | -2 | -10 | 65* | 15 | 32
O=C(Cn1cnc([N+](=O)[O-])c1)NC1CCCC1 | 12 | 5 | 3 | 0 | 23 | 1 | .
COc1cccc(C(=O)O/N=C(\N)c2ccccn2)c1 | 84* | 101* | 79* | 68* | 87* | 39 | 69*
SMILES | TRPM1 prom inh | TWEAK Fn14 block | TROY signal inh | LMP1 NFkB inh | Peg3 prom inh-1 | Shn3 inh set2 | Peg3 prom inh-2
Cc1ccc(C(O)(C(=O)NN(C(=O)c2ccccc2)c2ccccc2)c2ccc(C)cc2)cc1 | -32 | 34 | 16 | -2 | 25 | -13 | .
C=CCn1c(=NC(=O)c2ccc(S(=O)(=O)N3CCc4ccccc4C3)cc2)sc2cc(S(N)(=O)=O)ccc21 | 17 | 1 | 10 | 4 | 72* | 35 | 8
Cc1ccc(S(=O)c2ccc([N+](=O)[O-])c3nonc23)cc1 (configuration not stated) | . | -5 | -14 | 5 | 51* | 5 | 98*
O=C(Nc1ccccc1)NN(C(=O)CCl)c1ccccc1 | 87* | 69* | -4 | 47* | 100* | 7 | 92*
O=C(Nc1ccccc1C(=O)Nc1ccccn1)c1cccc([N+](=O)[O-])c1 | -1 | 2 | 18 | 8 | 24 | -10 | .
C=CCSc1nnc(NC(=O)CN2C(=O)NC3(CCCC3)C2=O)s1 | -1 | 0 | -9 | -3 | 8 | -5 | .
CCN(C(=O)CN1CCN(C)CC1)c1c(N)n(Cc2ccccc2)c(=O)[nH]c1=O | -5 | 23 | -3 | -2 | -1 | -12 | .
O=C(O)c1cccc(COc2ccccc2Cl)c1 | 92* | 73* | -10 | 74* | 92* | 89* | 82*
Cc1ccc(C)c(-n2nnc3ccccc3c2=O)c1 | . | -2 | -33 | 3 | 2 | -15 | .
CCN(CCO)c1ccc(N=Nc2cc(C)[nH]n2)cc1 | 76* | 91* | 69* | 63* | 72* | 15 | 56*
COc1ccc(C2CC(c3ccccc3)=NN2C(=O)COC(=O)c2ccc(Cl)nc2)cc1 (configuration not stated) | -4 | -65 | -110 | 2 | -68 | -6 | .
O=C(CN(c1ccc(Cl)cc1)S(=O)(=O)c1ccc(Cl)c([N+](=O)[O-])c1)NCCc1ccccc1 | 51 | -5 | -21 | 9 | 87* | 36 | 31
Cc1ccc(S(=O)(=O)N2CCCCC2)cc1C(=O)N(C)CC(=O)Nc1ccc(Cl)c(C(F)(F)F)c1 | 20 | 22 | 32 | -8 | 53* | 60 | 56*
C=C(C)Cn1c(COc2ccccc2)nnc1SCC(=O)O | 1 | -1 | 8 | -5 | 4 | -10 | .
CC1CCCCN1C(=O)CCS(=O)(=O)c1cccc2nonc12 (configuration not stated) | 1 | -5 | -2 | 2 | 8 | -7 | .
